Only some compounds are listed: those with a hit (about 7.9% of all), similar ones and a draw of the others.
KB-3-1 cytotox: KB-3-1 parental cell cytotoxicity. Potency, µM (top dose mostly 46.1 µM), hits mostly cytotoxic. 1.4% of 400,000 active. KB-3-1 viability, CellTiter-Glo ATP luminescence, 72 h; further: on the % scale 0 is the no-effect control and ±100 the full control effect; nearly all actives have a fitted effect of over 60% in size
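Viability of parental KB-3-1 cells, measured by CellTiter-Glo luminescence, followed a 72 h incubation at 37 °C with pinned compounds in phenol-red-free DMEM containing 10% FBS.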
SW480 rereplic: inducers of DNA re-replication in SW480 colon cancer cells; Potency, µM (doses to about 46.1 µM), inactives show top-dose re-replication activation, actives largely listed as activators; SW480 DNA re-replication, Hoechst DNA content imaging, 48 h; 1.8% of 340,000 active; further: % of control where 0% means no effect; nearly all actives have a fitted effect of over 55% in size
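Per well, 250 cells were exposed to pinned compound for 48 hr. Nuclear DNA was visualised with Hoechst (40 min, 37 C) and total object intensity recorded by fluorescence scanning.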
KB-V1 MDR tox: kills drug-selected multidrug resistant KB-V1 cells. KB-V1 MDR cells viability, CellTiter-Glo, 72 h. Potency, µM (highest dose often 46.1 µM), hits mostly cytotoxic. 3.4% of 400,000 active. AID 1347076; further: on the % scale 0 is the no-effect control and ±100 the full control effect; nearly all actives have a fitted effect of over 60% in size
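qHTS viability screen in drug-selected KB-V1 MDR cells: 72 h compound treatment at 37 degrees C, ATP luminescence end point.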
HT1080 IDH1KD tx: toxicity to HT-1080 IDH1 knockdown cells (counter line). AID 686971. HT-1080 IDH1 knockdown viability, ATP luminescence, 48 h. Potency, µM (series often up to 46.1 µM), for the others: top-dose activity, negative = toxicity, usual class: cytotoxic. 2% of 360,000 active;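 further: 0% = DMSO wells and -100% = cell-free medium wells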
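In this qHTS, HT-1080 cells depleted of IDH1 are exposed for 48 h at 37 °C to compound titrations. Toxicity is scored from CellTiter-Glo luminescence, with DMSO as full viability and medium alone as none.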
HT1080NT lethal: kills 2HG-producing HT-1080-NT fibrosarcoma cells | Potency, µM (doses to about 46.1 µM), for the others: at the top dose activity, negative = less viability, most hits filed as cytotoxic | 1.6% of 360,000 active | HT-1080-NT fibrosarcoma viability, CellTiter-Glo ATP luminescence, 48 h;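 further: NT is the 2HG producing partner of a matched IDH1 knockdown line; 0% = DMSO-treated cells and -100% = media-only wells without cells; nearly all actives have a fitted effect of over 55% in size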
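Viability of the 2HG-overproducing fibrosarcoma line after 48 hours of compound exposure at 37 degrees C was determined by luminescence with CellTiter-Glo, and concentration-effect curves were then fitted and categorized.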
MCF10A rereplic: inducers of DNA re-replication in MCF 10A breast cells; MCF 10A DNA re-replication, Hoechst nuclear intensity, 48 h; 2.9% of 350,000 active; Potency, µM (doses to about 46.1 µM), for the others: at the highest dose activity, positive = re-replication, usual class: activators; AID 624296; further: % of control where 0% means no effect; nearly all actives have a fitted effect of over 50% in size
Numbers without * were called inactive; i = inactive; ? = inconclusive; / = no result given. The call rests on the fitted dose curve; in most records, active means well fitted curve in the direction sought with a large enough effect; inconclusive means small, poorly fitted or top-dose-only effect, or another doubt; inactive means no such curve, though single readings can be large; an effect the other way counts as inactive or inconclusive. Potency means the concentration at half of the fitted maximal effect.

SMILES	KB-3-1 cytotox	SW480 rereplic	KB-V1 MDR tox	HT1080 IDH1KD tx	HT1080NT lethal	MCF10A rereplic
Cc1ccc(S(=O)(=O)N2CCC(C(=O)Nc3ccccc3N3CCCCC3)CC2)cc1	i	16.7%	i	7.1%	-6.6%	-1.4%
CCOc1ccccc1NC(=O)CSc1nccn1-c1cccc(C)c1	i	/	?	/	/	/
CCn1ccc2cc(S(=O)(=O)N3CCCN(C(=O)Nc4ccc(C)cc4)CC3)ccc21	?	/	i	/	/	/
CN(CC(=O)Nc1cccc(F)c1)C(=O)c1ccc(COc2ccccc2)o1	i	-2.4%	20.6µM*	4.9%	8.1%	8.0%
COC(=O)[C@@]1(Cc2ccc(F)cc2)[C@H]2c3cc(C(=O)N4CCCC4)n(CCCNc4ncc(C(F)(F)F)cc4Cl)c3C[C@H]2CN1C(=O)c1ccccc1	i	?	i	-21.8%	-24.0%	5.8µM*
COc1ccc(-c2oc(NC(=O)CSc3nncn3C)c(C#N)c2-c2ccc(OC)cc2)cc1	?	2.4%	i	16.4µM*	?	13µM*
CCS(=O)(=O)N1Cc2ccccc2CC1C(=O)N1CCN(c2ccccc2)CC1 (centres undefined)	i	3.0%	10.3µM*	0.6%	-1.9%	11.2%
COc1ccc(S(=O)(=O)N2CCCc3ccccc32)cc1OC	?	?	i	?	-20.7%	9.8%
CC(C)[C@H](NC(=O)c1ccc(C(C)(C)C)cc1)C(=O)N1CCN(Cc2ccc3c(c2)OCO3)CC1	?	?	?	18.4µM*	?	18.4µM*
Cc1ccccc1C(=O)Nc1nnc(CC(=O)N/N=C/c2cn(Cc3ccccc3)c3ccccc23)s1	?	20.6µM*	i	-19.6%	-16.9%	6.51µM*
Cn1nc(C(F)(F)F)c(C(=O)Nc2ccc(F)cc2F)c1Sc1cccc(C(F)(F)F)c1	?	-5.1%	13µM*	-0.2%	0.4%	9.7%
COc1ccccc1-c1cc(C(F)(F)F)nc(S(=O)(=O)CCCC(=O)O)n1	i	3.55µM*	i	8.91µM*	11.2µM*	?
COc1ccc(C(=O)CSc2nnc(CNc3ccc(C)cc3C)o2)cc1	i	-0.9%	i	1.9%	6.8%	?
CC1=C(C(=O)NCc2cccc(Br)c2)C2(CCCCC2)OC1=O	i	/	i	/	/	/
Cn1nnc(-c2ccc(OCc3ccccc3F)cc2)n1	i	-6.7%	i	-13.1%	-3.5%	-0.4%
COc1cc(Cl)c(CNC[C@H]2O[C@@H](n3cnc4c(N)ncnc43)[C@H](O)[C@@H]2O)c(Cl)c1O	i	-7.6%	i	-0.3%	-0.7%	7.31µM*
COc1ccc(Cl)cc1NC(=O)C1CCCN(c2ncnc3onc(C)c23)C1 (centres undefined)	i	/	?	/	/	/
COc1ccc(S(=O)(=O)N2CCN(c3cc(-c4ccccc4)nc4ncnn34)CC2)cc1	?	-2.7%	23.1µM*	?	-6.7%	-3.2%
O=C(NCC1CCN(Cc2ccccc2Cl)CC1)c1cc2ccc3cccnc3c2[nH]1	i	/	i	/	/	/
COc1ccc(OC)c(CCNC(=O)c2ccc3c(c2)N(Cc2ccc(C)cc2)CCS3)c1	i	/	i	/	/	/
C=CCNc1nc(-c2cccs2)c(CC(=O)O)s1	i	-6.4%	i	-2.6%	-12.7%	24.2%
c1ccc(OCCCCn2cnc3ccccc32)cc1	i	4.0%	i	?	-4.8%	1.9%
N#CC1=C(N)N(c2ccc(Br)cc2)C2=C(C(=O)CCC2)C1c1cccnc1 (centres undefined)	i	?	i	?	12.6µM*	?
O=C1/C(=C/c2ccc(C(=O)O)cc2)CCC/C1=C\c1ccc(C(=O)O)cc1	i	-10.9%	i	5.5%	1.9%	4.6%
COc1ccc(C2=C(Nc3ccc(Br)c(C)c3)c3ccccc3C2=O)cc1	i	/	?	/	/	/
COc1ccc(OC)c(CN2CCN(C(=O)[C@@H](NC(=O)c3cccc(C)c3)C(C)C)CC2)c1	i	6.5%	9.2µM*	-2.4%	-10.0%	?

Screens (PubChem)
